Screening results from PubChem.
Shiga toxin inh: Shiga toxin inhibition; inhibition, % at 38.7 µM; Vero cells, Shiga toxin protein synthesis inhibition reporter; actives 9.2% (n = 290,000); in the data active = inhibition mostly above about 28%, no sharp cut-off; inactive = mostly below about 43%; also: 0% is about no effect
Pf growth 48h: P. falciparum growth inhibition at 48 hours (one generation) | P. falciparum luciferase growth in erythrocytes, 48 h | actives 5.9% (n = 310,000) | AID 504832 | Potency, µM (doses to about 28.7 µM), for the others: at the highest dose activity change, negative = inhibition, hits mostly inhibitors; also: potency is read from the fitted curve at half-maximal effect; % is scaled to controls: 0 for no effect and ±100 for the full control effect
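Erythrocytes infected with P. falciparum carrying an integrated firefly luciferase reporter (2% hematocrit, 0.1% parasitemia final) were exposed to compounds in RPMI 1640 with 0.5% Albumax at 37 C, 5% CO2. Growth inhibition was scored as reduced luminescence.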
CHX counter: counter-screen hit for Shiga toxin inhibitors, cycloheximide; max response, %; AID 2314; cell reporter, cycloheximide protein synthesis inhibition counterscreen; actives 12% (n = 300,000); in the data active = max response mostly above about 13%, no sharp cut-off; inactive = mostly below about 14%; also: read at 38.3 µM for the half of the compounds with a filed dose; 0% is about no effect
NS1 function inh: influenza NS1 inhibition; Potency, µM (highest dose often 46.1 µM), for inactives: at the top dose activity, positive = more growth; actives 0.4% (n = 270,000); calls by dose curve; also: potency is read from the fitted curve at half-maximal effect; actives are rising curves; nearly all actives have a fitted effect of over 50% in size
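OD600 was taken as the measure of yeast growth restored by compound in an NS1-expressing S. cerevisiae strain. Cells had been washed out of glucose medium and diluted 1:100 into galactose -URA medium, pH 6.0.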
Pf growth 96h: P. falciparum growth inhibition at 96 hours | P. falciparum luciferase reporter growth, 96 h | Potency, µM (top dose mostly 28.7 µM), without a hit: top-dose activity change, negative = inhibition, actives largely listed as inhibitors | actives 6.9% (n = 320,000) | AID 504834; also: potency is read from the fitted curve at half-maximal effect; % is scaled to controls: 0 for no effect and ±100 for the full control effect
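Erythrocytes infected with luciferase-expressing P. falciparum were dispensed at 2% hematocrit and 0.05% parasitemia (final), then incubated with compounds 96 hours at 37 C in 5% CO2. Luminescence after detection reagent addition reported growth.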
Active calls of the source: *; ? = inconclusive; nt = no result given; [ ] = remark or other dose. The list is not random: actives were taken first. Their share in the collection is about 21%. Unless noted, calls follow the shape of the dose curve; as a rule, active = well fitted inhibition curve with a large enough effect; inconclusive = small, poorly fitted or top-dose-only effect, or another doubt; inactive = no such curve, though single readings can be large or run the other way.

SMILES	Shiga toxin inh	Pf growth 48h	CHX counter	NS1 function inh	Pf growth 96h
CC(C)(CC(=O)O)CC(=O)NCc1c(Cl)cccc1Oc1ccccc1	-12.5	13.4%	-2.1	5.2%	53.5%
COc1ccc(-c2ncc3ccccn23)cc1	145.2*	79.6%	41.4*	-2.3%	nt
COc1ccnc(CSC(N)=Nc2ccccc2OC)c1	91.3*	40.0%	75.5*	4.2%	?
Cn1ncc([N+](=O)[O-])c1C(=O)Nc1cccc(Cl)c1	nt	?	5.9	-0.9%	-2.4%
CC(=O)c1c(C)[nH]c(C(=O)Nc2ccccn2)c1C	52.4*	174.0%	44.1*	3.0%	248.9%
Cc1ccc(C(=O)OCC(=O)NCCNC(=O)COC(=O)c2ccc(C)s2)s1	nt	10.0%	nt	nt	-9.7%
Cn1c(SCc2cccc(F)c2)nnc1-c1ccccn1	58.1*	60.6%	36.0*	-21.5%	-8.9%
CCC(=O)NNC(=O)c1cc(COc2cc(Cl)cc(Cl)c2)on1	12.1	-5.8%	0.8	-10.1%	26.5%
COc1ccccc1OCC(=O)c1[nH]c(C)c(C(C)=O)c1C	10.2	-28.6%	-1.0	-11.3%	-16.2%
O=C(NCC(=O)N1CCCC(C(F)(F)F)C1)c1ccc2ccccc2c1 (configuration not stated)	nt	0.6%	nt	nt	37.1%
CN(Cc1cccc(C(F)(F)F)c1)Cc1nc(-c2cnccn2)no1	21.1	18.8%	10.4	-0.3%	7.38µM*
COc1ccc(CN/C(C)=C(/C#N)C(N)=O)cc1OC	15.8	14.3%	8.8	1.0%	15.4%
O=C(NCC1CCCO1)C1CCN(S(=O)(=O)c2cc(Cl)ccc2Cl)CC1 (configuration not stated)	-1.1	-4.7%	-3.6	3.8%	-0.7%
Cc1cc(C(=O)NNC(=O)c2ccc(C)c([N+](=O)[O-])c2)c(C)o1	nt	?	nt	nt	24.5%
O=C(CSc1nc(C2CCCCC2)n(-c2ccccc2)n1)NCC(F)(F)F	-5.0	16.8%	-1.4	-5.7%	-1.4%
CCOc1ccc2nc(NC(=O)CCn3cccc3)sc2c1	85.6*	nt	29.5*	6.8%	?
CCN(CC)CCNC(=O)c1ccc(NC(=O)COc2ccc3c(c2)CCC3)cc1	nt	?	nt	nt	14.7µM*
CCc1cc(C(=O)N2CCCC(C(=O)c3cccc(OC(C)C)c3)C2)n(C)n1 (configuration not stated)	17.9	8.6%	-2.3	2.7%	?
COc1ccc(NC(=O)c2ccc(-n3cncn3)c([N+](=O)[O-])c2)cc1OC	nt	-5.3%	nt	nt	?
O=C(Nc1ccccc1F)C(=O)Nc1cccc2ccccc12	nt	104.7%	28.4*	4.8%	?
N/C(=N\OC(=O)c1cccs1)c1ccc(Cl)cc1	134.7*	141.8%	55.0*	-79.4%	72.3%
CCOc1ccc(CCNC(=O)c2cc(C)nn2-c2ccccc2)cc1	-2.2	-12.6%	6.1	-4.3%	-6.7%
COC(=O)c1cc(C#N)c(N(C)Cc2ccccc2)nc1C	36.9	nt	30.2*	-0.8%	?
CCOc1cccc(OCCn2cnc3ccccc3c2=O)c1	35.0*	67.6%	12.6	-0.9%	10.4µM*
CCOc1ccccc1CNn1nnnc1N	4.3	-8.1%	-5.3	-7.5%	-5.6%
SMILES	Shiga toxin inh	Pf growth 48h	CHX counter	NS1 function inh	Pf growth 96h
O=c1ccc(Cc2ccc(Cl)cc2)n[nH]1	-10.4	5.6%	-4.6	2.3%	27.2%
Cc1ccc(Nc2nnc(SCC(=O)Nc3cccc(S(=O)(=O)N4CCCCC4)c3)s2)cc1	5.3	-9.3%	53.3*	-17.6%	?
COc1ccnc(CSC(N)=Nc2cccc(C(F)(F)F)c2)c1	42.0	?	24.6*	-44.5%	?
O=C(NCC1CCCO1)C1c2ccccc2C(=O)N1Cc1ccc2c(c1)OCO2 (configuration not stated)	-13.7	-6.7%	5.1	?	47.4%
Cc1cc(C)c(C)c(S(=O)(=O)N2CCN(c3ncnc4ccccc34)CC2)c1C	nt	11.7µM*	nt	nt	?
Cc1ccc([N+](=O)[O-])cc1NC(=O)c1c(-c2ccccc2)noc1C	-30.6	-3.2%	-3.3	1.1%	36.4%
CC1C(=O)NN=C1C(=O)N/N=C/c1cccs1 (configuration not stated)	86.1*	86.8%	19.4*	nt	26.3%
COc1ccc2c(c1)C1=NN(/C(C)=C/C(C)=O)C(c3cccc(F)c3)C1CC2 (configuration not stated)	3.6	?	0.7	3.4%	?
CC(CC1CC(C)(C)OC1=O)C(=O)Nc1ccc([N+](=O)[O-])cc1 (configuration not stated)	15.8	?	11.1	-2.1%	1.65µM*
CC(C)CC(=O)Nc1ccc(C(=O)COc2ccc(-c3nnco3)cc2)cc1	19.1	?	-3.2	-5.6%	2.08µM*
Cc1[nH]c2ccccc2c1C(=O)CN1CC(C)OC(C)C1 (configuration not stated)	22.9	0.0%	-2.5	-0.5%	-9.7%
CCN1CCCc2cc(CN(CCN3CCOCC3)C(=S)Nc3cc(F)cc(F)c3)ccc21	-17.8	?	5.7	nt	0.5%
COc1cccc2sc(/N=C/N(C)C)nc12	50.4*	66.0%	10.4*	2.1%	41.6%
Cc1cc(O)c(-c2cc(C(=O)Nc3cccnc3)[nH]n2)cc1C	52.4*	2.62µM*	43.4*	-2.2%	2.08µM*
Cc1ccnc(SCCn2c(N3CCC(C)CC3)nc3c2c(=O)n(C)c(=O)n3C)n1	nt	nt	nt	-11.2%	nt
COc1cc(NC(=O)COc2ccccc2C)ccc1NC(=O)c1ccco1	-5.2	11.7%	-1.5	0.7%	-22.2%
Cn1ccsc1=NC(=O)c1ccc(Cl)cc1	113.4*	90.3%	39.2*	-4.6%	55.6%
CCCOc1ccc(CN(C)c2ncnc(N)n2)cc1	9.6	25.0%	-0.8	-3.8%	123.3%
CCc1cccc(Nc2cc(C)nc3ncnn23)c1	-20.5	?	-2.7	-8.2%	?
Cc1cccc(NC(=O)CSc2nc3ccccc3nc2N2CC(C)OC(C)C2)c1 (configuration not stated)	11.1	?	11.4*	-5.6%	9.28µM*
